The values that follow come from PubChem BioAssay (Tox21).

In assay [1] the target is Thyrotropin receptor (Homo sapiens) (UniProt P16473). Briefly: qHTS assay to identify small molecule agonists of the thyroid stimulating hormone receptor (TSHR) signaling pathway (AID 1224843; calls by dose curve; further: nearly all actives have a fitted effect of over 45% in size). In short, it runs like this: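 HEK293/TSHR, 800 cells/well; cpd 30 min RT; add cAMP-d2 + anti-cAMP-cryptate, 1 h RT; fluorescence read on plate reader. 15-pt titration, n=3.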
Background: Quantitative high-throughput screening tests each substance at several concentrations.

The nature of assay [2]: qHTS assay to identify small molecule agonists of the hypoxia (HIF-1) signaling pathway - cell viability counter screen (AID 1224844; calls by dose curve; further: nearly all actives have a fitted effect of over 50% in size). In short, it runs like this: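 HRE-bla ME-180; 0.5% dFBS; cpd 17 h, 37C, 5% CO2; CellTiter-Glo lum., 30 min RT, post-FRET read, same wells.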
A short description of assay [3]: qHTS assay to identify small molecule agonists of H2AX (AID 1224845; active means well fitted activation curve with a large enough effect in the signal ratio in the repeat runs, not every such curve was filed as active; the % refers to the signal ratio). In outline: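 Wild-type CHO-K1 cells, plated overnight, exposed 3hr at 37C to 15 concentrations (0.76% DMSO final). Lysed, then HTRF anti-pH2AX (S139) cryptate and anti-H2AX-d2 antibodies, 24 hr room temperature; 665/620 nm emission read.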
Assay [4] in a line: qHTS assay to identify small molecule agonists of the hypoxia (HIF-1) signaling pathway (AID 1224846; active means well fitted activation curve with a large enough effect in the signal ratio in the repeat runs, not every such curve was filed as active; the % refers to the signal ratio). In outline: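 Reporter induction in HRE-bla ME-180 cells is taken as agonism: cells sit 5 hrs after plating, receive compounds or DMSO only, incubate 17 hrs at 37C under 5% CO2, and are loaded with CCF4-AM for beta-lactamase FRET measurement.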
Assay [5] can be described thus: qHTS assay to identify small molecule agonists of H2AX - cell viability counter screen (AID 1224847; calls by dose curve; further: top concentration of the series differs between compounds; nearly all actives have a fitted effect of over 30% in size). In outline:
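Read-out: CellTiter-Glo luminescence, 30 min RT. Cells: wild-type CHO-K1, 1000/well, 10% FBS, plated overnight at 37C. Treatment: 15 concentrations, 3 hr, 37C, 0.76% DMSO.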

Assay [6] can be described thus: A CellTox Green Cytotoxicity Assay to monitor cytotoxicity in HEK293 cells - 0 hour (AID 1224869). Further: nearly all actives have a fitted effect of over 50% in size. In outline:
(§1)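 Tox21 screen in HEK293: membrane-impermeant cyanine dye fluoresces on binding dead-cell DNA; compound pinned 5 h post-seeding, plates held at 37 C, signal read repeatedly through 40 h.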

Assay [7] can be described thus: A CellTox Green Cytotoxicity Assay to monitor cytotoxicity in HEK293 cells - 40 hour (AID 1224871). Further: nearly all actives have a fitted effect of over 45% in size. Further: potency means the concentration at half of the fitted maximal effect. In short, it runs like this:
as §1

Assay [8] in a line: A CellTox Green Cytotoxicity Assay to monitor cytotoxicity in HEK293 cells - 24 hour (AID 1224875). Further: nearly all actives have a fitted effect of over 45% in size. Further: potency means the concentration at half of the fitted maximal effect. In short, it runs like this: as §1
The nature of assay [9]: A CellTox Green Cytotoxicity Assay to monitor cytotoxicity in HepG2 cells - 16 hour (AID 1224876). Further: nearly all actives have a fitted effect of over 45% in size. Further: potency means the concentration at half of the fitted maximal effect. In outline:
(§2)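 Measurements at 0, 8, 16, 24, 32 and 40 h of treatment captured CellTox Green fluorescence in HepG2 cells that had been co-plated with reagent and preincubated 5 h at 37 C/5% CO2.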

The nature of assay [10]: A CellTox Green Cytotoxicity Assay to monitor cytotoxicity in HepG2 cells - 24 hour (AID 1224878). Further: nearly all actives have a fitted effect of over 45% in size. Further: potency means the concentration at half of the fitted maximal effect. In outline: as §2
Assay [11] in a line: A CellTox Green Cytotoxicity Assay to monitor cytotoxicity in HepG2 cells - 40 hour (AID 1224879). Further: nearly all actives have a fitted effect of over 40% in size. Further: potency means the concentration at half of the fitted maximal effect. In short, it runs like this:
as §2

A short description of assay [12]: qHTS RealTime-Glo MT Cell Viability Assay in HepG2 cells - 24 hour (AID 1224867). Further: nearly all actives have a fitted effect of over 50% in size. In short, it runs like this:
(§3)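 Real-time, nonlytic viability: 600 HepG2 cells/well mixed with NanoLuc enzyme plus prosubstrate; 5 h settle, compound (DMSO) added by pintool; luminescence monitored over 40 h at 37 C.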

Assay [13] can be described thus: qHTS RealTime-Glo MT Cell Viability Assay in HEK293 cells - 32 hour (AID 1224868). Further: top concentration of the series differs between compounds; nearly all actives have a fitted effect of over 50% in size. In outline:
(§4)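 Cells + reagent dispensed (600 cells/well, HEK293) → 5 h at 37 C/5% CO2 → 23 nL compound in DMSO pinned → 40 h at 37 C → luminescence read at 0, 8, 16, 24, 32, 40 h.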

Assay [14] in a line: qHTS RealTime-Glo MT Cell Viability Assay in HEK293 cells - 16 hour (AID 1224872). In short, it runs like this:
as §4

A short description of assay [15]: qHTS RealTime-Glo MT Cell Viability Assay in HepG2 cells - 8 hour (AID 1224873). Further: nearly all actives have a fitted effect of over 55% in size. In short, it runs like this:
(§5)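 HepG2 cells (600/well) mixed with RealTime-Glo MT reagent, settled 5 h at 37 C/5% CO2 before compound addition. Nonlytic NanoLuc luminescence from viable-cell prosubstrate reduction read repeatedly during 40 h treatment at 37 C.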

A short description of assay [16]: qHTS RealTime-Glo MT Cell Viability Assay in HEK293 cells - 40 hour (AID 1224874). Further: nearly all actives have a fitted effect of over 50% in size. The note with it: RealTime-Glo luminescence; max response: hits give low values. In outline:
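HEK293 + NanoLuc + prosubstrate, 600 cells/well; 5 h, 37 C/5% CO2; compound 23 nL in DMSO by pintool; 37 C; luminescence read at 0, 8, 16, 24, 32 and 40 h time points.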

Assay [17] is described as follows: qHTS RealTime-Glo MT Cell Viability Assay in HepG2 cells - 32 hour (AID 1224877). Further: nearly all actives have a fitted effect of over 55% in size. In short, it runs like this: as §3
Assay [18] can be described thus: qHTS RealTime-Glo MT Cell Viability Assay in HepG2 cells - 40 hour (AID 1224870). Further: nearly all actives have a fitted effect of over 50% in size. In short, it runs like this:
as §5

Assay [19] in a line: qHTS assay to identify small molecule agonists of the estrogen related receptor (ERR) signaling pathway from Tox21 library (AID 1224849; calls by dose curve; further: nearly all actives have a fitted effect of over 15% in size). The note with it: ERR reporter cell line, ONE-Glo luciferase, 18 h; at 92.4 µM (top of the series) unless noted. In outline:
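Tox21 compounds tested for ERR agonism in an NTP reporter cell line: 18 h treatment at 37 C, then ONE-Glo luminescence.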

Assay [20] in a line: qHTS assay to identify small molecule antagonists of the estrogen related receptor (ERR) signaling pathway from Tox21 library (AID 1224848). Further: nearly all actives have a fitted effect of over 50% in size. In short, it runs like this:
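Compounds dissolved in DMSO are pin-transferred onto ERR reporter cells (2,000 per well) that have settled for 6 h at 37 C. Plates then incubate 18 h at 37 C before ONE-Glo luciferase reagent and a luminescence read 30 min later.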

Unmarked numbers belong to inactive results. Results filed as inconclusive are left out. The source made the active and inactive calls. Unless noted, the call rests on the fitted dose curve; in most records, active means well fitted curve in the direction sought with a large enough effect in the repeat runs; inconclusive means weak or mixed curves; inactive means no such curve, though single readings can be large; an effect the other way counts as inactive or inconclusive.
On the % scale 0 is the no-effect control and ±100 the full control effect.

Thyrotropin receptor (Homo sapiens), sequence (P16473 whole entry, looked up): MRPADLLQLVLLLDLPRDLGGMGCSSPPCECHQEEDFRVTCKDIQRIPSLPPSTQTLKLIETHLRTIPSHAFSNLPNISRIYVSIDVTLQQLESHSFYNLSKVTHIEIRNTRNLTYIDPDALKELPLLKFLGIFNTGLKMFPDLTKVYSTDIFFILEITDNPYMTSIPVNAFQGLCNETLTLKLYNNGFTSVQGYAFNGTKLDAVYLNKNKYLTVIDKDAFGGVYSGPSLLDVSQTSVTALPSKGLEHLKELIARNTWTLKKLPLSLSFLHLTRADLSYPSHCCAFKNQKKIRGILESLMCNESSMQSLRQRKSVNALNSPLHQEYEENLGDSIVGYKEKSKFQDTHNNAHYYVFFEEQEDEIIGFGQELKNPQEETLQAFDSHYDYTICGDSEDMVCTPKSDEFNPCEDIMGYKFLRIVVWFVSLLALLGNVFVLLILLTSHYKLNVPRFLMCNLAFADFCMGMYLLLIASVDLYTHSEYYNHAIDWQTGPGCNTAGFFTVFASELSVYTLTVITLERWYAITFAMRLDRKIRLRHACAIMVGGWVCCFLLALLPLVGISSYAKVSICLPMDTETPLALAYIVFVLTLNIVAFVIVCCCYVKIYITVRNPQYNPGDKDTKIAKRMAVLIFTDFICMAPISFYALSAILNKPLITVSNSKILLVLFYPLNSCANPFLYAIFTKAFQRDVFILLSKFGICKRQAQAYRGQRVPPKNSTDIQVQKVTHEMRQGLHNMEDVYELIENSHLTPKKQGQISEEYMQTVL

With `CC(C)(C)NCC(O)COc1ccc(NC(=O)NC2CCCCC2)cc1` (stereo unspecified), the Potency entry in assay [1], in [2], in assay [3], in [5], in assay [6] and in [7] was “inactive” in each case. In addition, the Potency result in assay [8], in assay [9], in assay [10] and in assay [11] was “inactive” throughout. Also, the result in [4] was inactive.
In the case of `OCCCO`, the Potency result in assay [1], in assay [2], in assay [3], in assay [5], in assay [13] and in assay [14] was “inactive” each time. Also, the Potency entry in assay [8], in assay [9], in assay [17], in [10] and in assay [11] was “inactive” throughout. Further, the call in assay [4], in assay [12] and in [15] was inactive. Further, the max response in [16] is 16.2%.
As for `CCCCCCCCCCCCCCCCN`, the Potency result in assay [1], in assay [2], in assay [3], in assay [13], in [18] and in assay [14] was “inactive” throughout. In addition, the Potency result in assay [17] is “inactive”. Besides, the call in assay [4], in assay [12] and in [15] was inactive. For the same compound, the Potency in [7] was 12 µM (active); in [8] it was 10.7 µM (active); in assay [9], 23.9 µM (active); in assay [10], 21.3 µM (active); in assay [11], 23.9 µM (active). Besides, in assay [16], the max response was 11.5%.
`CC(C)C/C=C(\C=O)c1ccccc1`: the Potency entry in assay [1], in assay [2], in assay [3], in [13], in assay [6] and in assay [18] was “inactive” in each case. The Potency result in assay [7], in assay [14], in [8], in [9], in assay [17] and in [10] was “inactive” each time. Also, the Potency entry in [11] was “inactive”. Further, the result in assay [4] and in assay [15] was inactive. The activity change, positive = activation in assay [19] was -20.3%. Also, in [16], the max response is 10%.
As to `CC(CC(C#N)(c1ccccc1)C(C)C)N(C)C` (stereo unspecified), the Potency entry in [1], in assay [2], in assay [3], in assay [20], in [13] and in assay [6] was “inactive” throughout. Further, the Potency result in assay [7], in assay [14], in [8], in assay [9], in assay [17] and in assay [10] was “inactive” each time. Also, the Potency result in assay [11] is “inactive”. Moreover, the result in [4], in assay [12] and in assay [15] was inactive. Further, in assay [19], the activity change, positive = activation is 2.64% [at 42.5 µM]. In assay [16], the max response is 6.67%.
On to `COC(=O)c1cc(Cl)ccc1[N+](=O)[O-]`, for which the Potency result in assay [1], in [2], in assay [3], in assay [13], in [18] and in assay [7] was “inactive” in each case. For the same compound, the Potency result in assay [14], in [8], in assay [9], in assay [17], in assay [10] and in [11] was “inactive” throughout. The compound was classed as inactive in assay [4], in [12] and in assay [15]. Further, in assay [16], the max response was -14.8%.
As to `CCc1ccc2c(c1)C(=O)c1ccccc1C2=O`, the Potency entry in [1], in assay [2], in assay [3], in assay [13], in assay [6] and in assay [7] was “inactive” in each case. Besides, the Potency entry in assay [14], in [8], in assay [9], in assay [17], in [10] and in assay [11] was “inactive” throughout. The outcome in [4], in [12] and in [15] was inactive. Besides, in assay [16], the max response was 11.6%.
As to `Cc1ccccc1CCO`, the Potency entry in assay [1], in assay [2], in assay [3], in [20], in [13] and in assay [6] was “inactive” throughout. In addition, the Potency entry in assay [18], in assay [14], in [8], in assay [9], in [17] and in assay [11] was “inactive” in each case. For the same compound, the compound was called inactive in assay [4], in assay [12] and in [15]. Besides, the activity change, positive = activation in [19] is -1.5%. Also, the max response in assay [16] is 5.71%.
